VP16 counter – inhibits Gal4-VP16 luciferase reporter, ROR gamma counter-screen. Drosophila S2 Gal4-VP16 UAS-luciferase, luminescence, 20 h. Potency, µM (series often up to 53.6 µM), for inactives: top-dose activity, negative = inhibition, usual class: inhibitors. 310,000 compounds, 3.5% hits;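 also: Gal4-VP16 expression switched on by copper sulfate through the metallothionein promoter; potency is read from the fitted curve at half-maximal effect; % is scaled to controls: 0 for no effect and ±100 for the full control effect; nearly all actives have a fitted effect of over 50% in size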
Giardia kill – kills Giardia lamblia; 340,000 compounds, 0.15% hits; activity change, % at 7.66 µM, hits read low; Giardia lamblia trophozoite viability; in the data active = activity change below about -80%; inconclusive = between about -30% and that limit;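 also: parasites exposed to compound for two days anaerobically before the ATP read; % is scaled to controls: 0 for no effect and ±100 for the full control effect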
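Each well holds 100 Giardia trophozoites and compound. After two days (48 hrs) at 37 deg C in anaerobic conditions, ATP is quantified by luminescence.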
RORgamma inh – ROR gamma (mouse) transcription inhibition; AID 2551; Potency, µM (doses to about 53.6 µM), without a hit: top-dose activity change, negative = inhibition, hits mostly inhibitors; Drosophila S2 Gal4-RORgamma UAS-luciferase reporter, 20 h; P51450; 310,000 compounds, 5.4% hits; also: potency is read from the fitted curve at half-maximal effect; % is scaled to controls: 0 for no effect and ±100 for the full control effect; nearly all actives have a fitted effect of over 60% in size
Target sequence (P51450 whole entry, looked up, the tested form may be a part): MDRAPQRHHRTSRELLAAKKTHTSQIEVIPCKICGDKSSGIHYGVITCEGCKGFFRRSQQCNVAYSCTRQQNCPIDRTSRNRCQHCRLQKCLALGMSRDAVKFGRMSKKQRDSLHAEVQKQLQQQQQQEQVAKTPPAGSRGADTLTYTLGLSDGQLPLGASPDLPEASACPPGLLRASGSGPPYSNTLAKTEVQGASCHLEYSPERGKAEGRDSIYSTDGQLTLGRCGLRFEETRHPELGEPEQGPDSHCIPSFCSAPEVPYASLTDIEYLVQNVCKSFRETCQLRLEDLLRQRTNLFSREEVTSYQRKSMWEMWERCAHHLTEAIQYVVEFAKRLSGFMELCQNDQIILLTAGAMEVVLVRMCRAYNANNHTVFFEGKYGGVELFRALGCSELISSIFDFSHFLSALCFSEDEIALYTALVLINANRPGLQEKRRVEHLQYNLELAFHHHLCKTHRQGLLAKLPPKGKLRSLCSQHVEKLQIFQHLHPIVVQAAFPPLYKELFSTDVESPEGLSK
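In this cell-based reporter format, copper sulfate (700 uM final) drives Gal4–ROR gamma fusion expression from a metallothionein promoter in Drosophila Schneider cells; compounds preincubated 1 hr, reporter read after 20 hr at ambient temperature.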
p53 reactivator – re-activators of mutant p53 | 320,000 compounds, 0.063% hits | H1299 p53-A138V BP100-luciferase reporter, luminescence, 24 h | Potency, µM (doses to about 92.2 µM), for inactives: at the top dose activity change, positive = activation, usual class: activators | AID 504706; also: potency is read from the fitted curve at half-maximal effect; % of control where 0% means no effect; nearly all actives have a fitted effect of over 45% in size
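p53-null H1299 cells stably carrying temperature-sensitive p53-A138V and a BP100-luciferase reporter were pinned with compounds (4-point, 1:5 series) and held 24 hrs at 37 deg C. Luminescence was read 10 min after detection reagent.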
BRCA1 expr up – activators of BRCA1 expression; 380,000 compounds, 1.1% hits; AID 624202; Potency, µM (series often up to 46.1 µM), without a hit: at the top dose activation, most hits filed as activators; MCF7-BRCA1-FFLuc reporter, luminescence, 48 h; response scale: scaled: vehicle 0%, 10 µM genistein 100%; also: potency is read from the fitted curve at half-maximal effect; nearly all actives have a fitted effect of over 80% in size
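MCF7-BRCA1-FFLuc cells, 2000/well in phenol-red-free MEM, attached 2 h then treated 48 h at 37 C. Luciferase luminescence read 15 min after reagent; normalized to genistein maximum activation (10microM) and DMSO, concentration-response fitted.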
ELG1 DNA repair – inhibitors of ELG1-dependent DNA repair in HEK293T cells; HEK293T ELG1-luciferase reporter, luminescence, 16 h; DNA damage induced by 5-fluorouridine; Potency, µM (highest dose often 46.1 µM), without a hit: at the top dose activity change, negative = inhibition, most hits filed as inhibitors; 330,000 compounds, 2.3% hits; AID 504467; also: potency is read from the fitted curve at half-maximal effect; % is scaled to controls: 0 for no effect and ±100 for the full control effect; nearly all actives have a fitted effect of over 55% in size
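Overnight (16 hr) co-exposure of 2,000 cells/well to 5-fluorouridine and compound at 37 °C preceded detection. Luciferase was quantified via ONE-Glo luminescence; loss of signal denotes inhibition.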
Numbers without * were called inactive; ? = inconclusive; nt = not tested or not shown; [ ] = another dose, or the depositor's remark. Only some compounds are listed: those with a hit (about 7.6% of all), similar ones and a draw of the others. Unless noted, calls follow the shape of the dose curve; as a rule, active = well fitted curve in the direction sought with a large enough effect; inconclusive = small, poorly fitted or top-dose-only effect, or another doubt; inactive = no such curve, though single readings can be large; an effect the other way counts as inactive or inconclusive.

SMILES	VP16 counter	Giardia kill	RORgamma inh	p53 reactivator	BRCA1 expr up	ELG1 DNA repair
O=c1[nH]cc(N(CCO)CCO)c(=O)[nH]1	2%	7	4%	3%	21%	1%
O=C(c1ccco1)N1CCC[C@@]2(CCN(c3ncccn3)C2)C1	-6%	nt	-16%	nt	nt	nt
CC1CCc2c(sc(NC(=O)c3noc4c3CCCC4)c2C(N)=O)C1 (configuration not stated)	nt	-3	nt	nt	?	nt
Cc1cc(C)cc(OCC(=O)OCC(=O)Nc2cc(S(=O)(=O)N3CCOCC3)ccc2C)c1	nt	-3	nt	7%	-14%	9%
CC(C)C[C@H](NC(=O)c1[nH]cnc1C(=O)Nc1ccc(CNC(=O)OC(C)(C)C)cc1)C(=O)OC(C)(C)C	8.9µM*	-3	3.2µM*	2%	-86%	?
Cc1ccc(-c2nnc(NC(=O)c3ccco3)s2)cc1	?	-13	-79%	?	2.2µM*	?
COc1ccc(C(=O)N2CCN(c3ccccc3OC)CC2)cc1	2%	-3	-1%	0%	13%	-2%
Cc1ccc(OCc2cc(C(=O)N(CCO)Cc3cccs3)no2)cc1C	25%	23	-11%	1%	11µM*	?
COc1cc(CNn2c(C)n[nH]c2=S)cc(Cl)c1OCc1ccc(F)cc1	?	0	?	-3%	-3%	?
COc1ccc(-c2csc(NC(=S)NC(=O)c3cccs3)n2)cc1Br	11µM*	?	4.5µM*	0%	-56%	-11%
CCCC(=O)NC(c1ccc(OC)c(OC)c1)c1cc(Cl)c2cccnc2c1O (configuration not stated)	5µM*	0	2.8µM*	-4%	-84%	?
C=CCn1c(C)cc(C(=O)CSc2nnc(-c3cccc(S(=O)(=O)N(CC)CC)c3)o2)c1C	2%	-15	16%	-2%	0%	16µM*
Cc1noc(C)c1-c1ccc2ncnc(NCC3CCCCN3C)c2c1 (configuration not stated)	5%	-2	-30%	-18%	-48%	?
O=C(CCCN1C(=O)/C(=C/c2ccco2)SC1=S)Nc1cccc(C(=O)O)c1	-25%	2	-11%	0%	37%	0%
COc1cc2ncnc(NCc3ccccc3)c2cc1OC	-10%	-2	-38%	-20%	-32%	?
CCc1ccc2c(c1)NC(=O)C2(C)Cc1ccc(F)cc1 (configuration not stated)	nt	nt	nt	nt	-2%	nt
CNC(=O)c1c(Cl)cnn1-c1ccc(F)cc1	-3%	6	-2%	4%	102%	?
CCC(Sc1nc(=O)cc(N)n1-c1cccc(C)c1)C(=O)Nc1cc(C)on1 (configuration not stated)	-5%	-1	-21%	5%	6%	-12%
C=CCn1c(SCC(=O)Nc2cc(C)on2)nc2c([nH]c3ccccc32)c1=O	11µM*	4	?	18%	-38%	19%
COc1ccc(C(=O)NC(c2ccccc2Cl)c2cc(Cl)c3cccnc3c2O)cc1 (configuration not stated)	nt	-2	nt	nt	-44%	nt
CC(C)(C)NC(=O)NCCc1ccccc1	-22%	4	-36%	5%	69%	?
Cc1ccc(-c2nnc(SC(C)C(=O)NCc3ccco3)n2C)cc1 (configuration not stated)	nt	nt	nt	nt	5%	nt
CC(C)(C)OC(=O)NCCCCCNC(=O)c1nc[nH]c1C(=O)N1CCc2ccccc2C1	nt	1	nt	6%	-43%	16µM*
CC1(C)Cc2c(sc3nc(SCC(=O)O)[nH]c(=O)c23)CO1	2%	-4	15%[10 µM]	-2%	-1%	0%
O=C1C(Nc2ccc(O)cc2)=C/C(=N/S(=O)(=O)c2cccs2)c2ccccc21	13µM*	0	11µM*	-12%	-58%	6.5µM*
COc1cc(C(=O)NC2CCCc3c2cnn3-c2ccccc2F)cc(OC)c1OC (configuration not stated)	5µM*	16	-36%	-3%	-36%	?
O=c1c2ccccc2[nH]c(=S)n1Cc1cccs1	3.2µM*	-7	1.6µM*	2%	15%	-5%
CN(C)CCCN(C(=O)COc1ccc(Cl)cc1)c1nc2cc3c(cc2s1)OCO3	?	-27	11µM*	30%	13%	22%
